Data reported in PubChem BioAssay AID1159580 (chemical genetic matrix, 2015).
Several values for one entry are separate records, joined by “and”; a condition that tells them apart may be missing. Equal entries are not always repeated. About 2,000 (36%) of roughly 5,500 compounds were called active. Not shown: some 18% with an inconclusive outcome. No stated cut-off is given here; in the data, active means normalized growth mostly below about 0.91 (no sharp cut-off); inconclusive means no clear call, values can overlap the other calls; inactive means mostly above about 0.92. The list shows a part of the results.

Test: chemical genetic growth profiling, strain panel (AID 1159580);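 further: tested at 20 µM; growth read once vehicle control cultures reached saturation at 30 °C; 1 = growth at the plate median or of vehicle wells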
Conditions: growth OD
[1] = S. cerevisiae deletion strains, locus YAL013W, strain DEP1, stronger effect = lower value
[2] = S. cerevisiae deletion strains, locus YBR229C, strain ROT2, stronger effect = lower value
[3] = S. cerevisiae deletion strains, locus YCL061C, strain MRC1, stronger effect = lower value
[4] = S. cerevisiae deletion strains, locus YDL101C, strain DUN1, stronger effect = lower value
[5] = S. cerevisiae deletion strains, locus YDL134C, strain PPH21, stronger effect = lower value
[6] = S. cerevisiae deletion strains, locus YDR150W, strain NUM1, stronger effect = lower value
[7] = S. cerevisiae deletion strains, locus YEL061C, strain CIN8, stronger effect = lower value
[8] = S. cerevisiae deletion strains, locus YGR078C, strain PAC10, stronger effect = lower value
[9] = S. cerevisiae deletion strains, locus YHR030C, strain SLT2, stronger effect = lower value
[10] = S. cerevisiae deletion strains, locus YHR087W, strain rtc3, stronger effect = lower value
[11] = S. cerevisiae deletion strains, locus YJL187C, strain SWE1, stronger effect = lower value
[12] = S. cerevisiae deletion strains, locus YJR043C, strain POL32, stronger effect = lower value
[13] = S. cerevisiae deletion strains, locus YJR075W, strain HOC1, stronger effect = lower value
[14] = S. cerevisiae deletion strains, locus YLR039C, strain RIC1, stronger effect = lower value
[15] = S. cerevisiae deletion strains, locus YLR058C, strain SHM2 (second series), stronger effect = lower value
[16] = S. cerevisiae deletion strains, locus YLR085C, strain ARP6, stronger effect = lower value
[17] = S. cerevisiae deletion strains, locus YLR262C, strain YPT6, stronger effect = lower value
[18] = S. cerevisiae deletion strains, locus YML094W, strain GIM5, stronger effect = lower value
[19] = S. cerevisiae deletion strains, locus YMR219W, strain ESC1, stronger effect = lower value
[20] = S. cerevisiae deletion strains, locus YMR263W, strain SAP30, stronger effect = lower value
[21] = S. cerevisiae deletion strains, locus YMR307W, strain GAS1, stronger effect = lower value
[22] = S. cerevisiae deletion strains, locus YNL153C, strain GIM3, stronger effect = lower value
[23] = S. cerevisiae deletion strains, locus YNL298W, strain CLA4 (second series), stronger effect = lower value
[24] = S. cerevisiae deletion strains, locus YNL322C, strain KRE1, stronger effect = lower value
[25] = S. cerevisiae deletion strains, locus YNR030W, strain Alg12, stronger effect = lower value
[26] = S. cerevisiae deletion strains, locus YPL055C, strain LGE1, stronger effect = lower value
[27] = S. cerevisiae deletion strains, locus YPL241C, strain CIN2, stronger effect = lower value
[28] = S. cerevisiae deletion strains, locus YPR135W, strain CTF4, stronger effect = lower value
[29] = S. cerevisiae deletion strains, locus YGR229C, strain SMI1, stronger effect = lower value
[30] = S. cerevisiae deletion strains, locus YNL128W, strain TEP1, stronger effect = lower value
[31] = S. cerevisiae deletion strains, locus YOL006C, strain TOP1, stronger effect = lower value
[32] = S. cerevisiae strains, strain wild type, stronger effect = lower value

Measured: normalized growth

CCOC(=O)c1c(C)csc1N
inactive: [1] 0.99 | [2] 0.999 | [3] 0.996 | [4] 0.998 | [5] 1.01 | [6] 1.01 | [7] 0.987 | [8] 0.983 | [9] 0.98 | [10] 1.01 | [11] 1 | [12] 1.01 | [13] 0.997 | [14] 1 | [15] 1.01 | [16] 0.983 | [17] 1.02 | [18] 0.984 | [19] 1.01 | [20] 1.02 | [21] 0.9 | [22] 1 | [23] 0.967 | [24] 0.993 | [25] 0.984 | [26] 1.03 | [27] 0.972 | [28] 1.02

CCOC(=O)Nc1ccc(NCc2ccc(F)cc2)nc1N
inactive: [1] 1.02 | S. cerevisiae deletion strains, locus YAL040C, strain CLN3, stronger effect = lower value 1.01 | S. cerevisiae deletion strains, locus YCL061C, strain MRC1 (second series), stronger effect = lower value 1 | [6] 0.991 | S. cerevisiae deletion strains, locus YDR363W, strain ESC2, stronger effect = lower value 1.02 | S. cerevisiae deletion strains, locus YER002W, strain NOP16, stronger effect = lower value 1 | [29] 1.07 | [13] 1.01 | [21] 0.994 | [30] 0.993 | S. cerevisiae deletion strains, locus YNL175C, strain NOP13, stronger effect = lower value 1.01 | S. cerevisiae deletion strains, locus YNL197C, strain WHI3, stronger effect = lower value 1.01 | S. cerevisiae deletion strains, locus YNL224C, strain SQS1, stronger effect = lower value 1.04 | [24] 1.01 | S. cerevisiae deletion strains, locus YOR083W, strain WHI5 (second series), stronger effect = lower value 1.03 | [26] 1.02

CCOC(=O)c1c(-c2ccc(F)cc2)csc1N
active: [1] 0.879 | [2] 0.905 | [3] 0.889 | [5] 0.887 | [7] 0.746 | [29] 0.928 | [9] 0.175 | [10] 0.858 | [11] 0.903 | [13] 0.86 | [14] 0.437 | [15] 0.897 | [16] 0.508 | [17] 0.438 | [18] 0.798 | [19] 0.93 | [23] 0.782 | [25] 0.842 | [31] 0.479 | [26] 0.754 | [27] 0.807 | [28] 0.435 | [32] 0.82
inactive: [4] 0.986 | [6] 0.986 | [8] 0.93 | [12] 0.957 | [22] 0.941 | [24] 0.95

CC(=O)N[C@@H]1[C@@H](C(O)[C@H](O)CO)O[C@](O)(C(=O)O)C[C@@H]1O (stereo not given in full)
inactive: [1] 1.01 | S. cerevisiae deletion strains, locus YBR021W, strain FUR4, stronger effect = lower value 1.02 | [2] 1 | S. cerevisiae deletion strains, locus YCL029C, strain bik1, stronger effect = lower value 0.997 | S. cerevisiae deletion strains, locus YDL035C, strain GPR1, stronger effect = lower value 1.01 | S. cerevisiae deletion strains, locus YDL074C, strain BRE1, stronger effect = lower value 1.04 | [4] 1.03 | [5] 1 | S. cerevisiae deletion strains, locus YDL185W, strain tfp1, stronger effect = lower value 1.02 | S. cerevisiae deletion strains, locus YDL192W, strain arf1, stronger effect = lower value 0.999 | S. cerevisiae deletion strains, locus YDR101C, strain arx1, stronger effect = lower value 1 | [6] 1 | S. cerevisiae deletion strains, locus YDR162C, strain NBP2, stronger effect = lower value 1.02 | S. cerevisiae deletion strains, locus YDR318W, strain mcm21, stronger effect = lower value 1.01 | S. cerevisiae deletion strains, locus YDR388W, stronger effect = lower value 1.01 | S. cerevisiae deletion strains, locus YDR502C, strain sam2, stronger effect = lower value 0.998 | [7] 1 | S. cerevisiae deletion strains, locus YER110C, stronger effect = lower value 1 | S. cerevisiae deletion strains, locus YER155C, strain BEM2, stronger effect = lower value 1 | S. cerevisiae deletion strains, locus YER167W, strain BCK2, stronger effect = lower value 1 | S. cerevisiae deletion strains, locus YGL078C, strain dbp3, stronger effect = lower value 0.982 | S. cerevisiae deletion strains, locus YGL086W, strain mad1, stronger effect = lower value 1 | S. cerevisiae deletion strains, locus YGL248W, strain PDE1, stronger effect = lower value 1.01 | [8] 1.03 | S. cerevisiae deletion strains, locus YGR135W, strain pre9, stronger effect = lower value 1.01 | [29] 1.02 | S. cerevisiae deletion strains, locus YGR252W, strain gcn5, stronger effect = lower value 0.958 | [9] 0.998 and 1.01 | S. cerevisiae deletion strains, locus YHR079C, strain IRE1 (second series), stronger effect = lower value 1.01 | S. cerevisiae deletion strains, locus YHR079C, strain IRE1, stronger effect = lower value 1 | S. cerevisiae deletion strains, locus YHR094C, strain hxt1, stronger effect = lower value 1.01 | S. cerevisiae deletion strains, locus YHR129C, strain ARP1, stronger effect = lower value 1.02 | S. cerevisiae deletion strains, locus YHR200W, strain rpn10, stronger effect = lower value 1.01 | S. cerevisiae deletion strains, locus YIL066C, strain RNR3, stronger effect = lower value 1.02 | S. cerevisiae deletion strains, locus YIL073C, strain SPO22, stronger effect = lower value 1.02 | S. cerevisiae deletion strains, locus YIL125W, strain kgd1, stronger effect = lower value 0.993 | S. cerevisiae deletion strains, locus YIR030C, strain dcg1, stronger effect = lower value 0.999 | S. cerevisiae deletion strains, locus YJL095W, strain BCK1, stronger effect = lower value 1.06 and 0.995 | S. cerevisiae deletion strains, locus YJL134W, strain LCB3, stronger effect = lower value 1.01 | S. cerevisiae deletion strains, locus YJL168C, strain set2, stronger effect = lower value 1.01 | S. cerevisiae deletion strains, locus YJL187C, strain SWE1 (second series), stronger effect = lower value 1.04 | [12] 1.04 | S. cerevisiae deletion strains, locus YJR066W, strain TOR1, stronger effect = lower value 0.916 | [13] 1.02 | S. cerevisiae deletion strains, locus YKL009W, strain mrt4, stronger effect = lower value 1.02 | S. cerevisiae deletion strains, locus YKL068W, stronger effect = lower value 0.998 | S. cerevisiae deletion strains, locus YKL085W, strain MDH1 (second series), stronger effect = lower value 1 | S. cerevisiae deletion strains, locus YKL085W, strain MDH1, stronger effect = lower value 1 | S. cerevisiae deletion strains, locus YKL190W, strain CNB1, stronger effect = lower value 1.01 | S. cerevisiae deletion strains, locus YKR001C, strain vps1, stronger effect = lower value 1.01 | [14] 1.02 | S. cerevisiae deletion strains, locus YLR058C, strain SHM2, stronger effect = lower value 1.01 | S. cerevisiae deletion strains, locus YLR102C, strain apc9, stronger effect = lower value 1.01 | S. cerevisiae deletion strains, locus YLR113W, strain HOG1, stronger effect = lower value 1.05 | [17] 1.03 | S. cerevisiae deletion strains, locus YLR268W, strain sec22, stronger effect = lower value 1.07 | S. cerevisiae deletion strains, locus YLR330W, strain CHS5, stronger effect = lower value 1 | S. cerevisiae deletion strains, locus YLR342W, strain FKS1 (second series), stronger effect = lower value 1.02 | S. cerevisiae deletion strains, locus YLR371W, strain rom2, stronger effect = lower value 1.01 | S. cerevisiae deletion strains, locus YLR418C, strain cdc73, stronger effect = lower value 1.01 | S. cerevisiae deletion strains, locus YML016C, strain PPZ1, stronger effect = lower value 1.01 | S. cerevisiae deletion strains, locus YML032C, strain rad52, stronger effect = lower value 1.05 | S. cerevisiae deletion strains, locus YML124C, strain tub3, stronger effect = lower value 0.997 | S. cerevisiae deletion strains, locus YMR078C, strain ctf18, stronger effect = lower value 1.01 | S. cerevisiae deletion strains, locus YMR223W, strain ubp8, stronger effect = lower value 0.975 | [20] 1.02 | [21] 1.01 | S. cerevisiae deletion strains, locus YNL067W, strain RPL9B, stronger effect = lower value 1.05 | [30] 1.03 | [22] 1.04 | S. cerevisiae deletion strains, locus YNL183C, strain NPR1, stronger effect = lower value 0.913 | S. cerevisiae deletion strains, locus YNL233W, strain BNI4, stronger effect = lower value 1.03 | S. cerevisiae deletion strains, locus YNL250W, strain rad50, stronger effect = lower value 0.999 | S. cerevisiae deletion strains, locus YNL271C, strain bni1, stronger effect = lower value 1.01 | S. cerevisiae deletion strains, locus YNL298W, strain CLA4, stronger effect = lower value 0.994 | S. cerevisiae deletion strains, locus YNL307C, strain MCK1, stronger effect = lower value 1 | [24] 1 | S. cerevisiae deletion strains, locus YNR052C, strain pop2, stronger effect = lower value 1.01 | [31] 1.15 | S. cerevisiae deletion strains, locus YOL012C, strain htz1 1.02 | S. cerevisiae deletion strains, locus YOL147C, strain pex11, stronger effect = lower value 1 | S. cerevisiae deletion strains, locus YOR061W, strain CKA2, stronger effect = lower value 1.01 | S. cerevisiae deletion strains, locus YOR069W, strain VPS5, stronger effect = lower value 1.01 | S. cerevisiae deletion strains, locus YOR136W, strain idh2, stronger effect = lower value 0.986 | S. cerevisiae deletion strains, locus YOR144C, strain elg1, stronger effect = lower value 0.994 | S. cerevisiae deletion strains, locus YOR184W, strain ser1, stronger effect = lower value 0.994 | S. cerevisiae deletion strains, locus YOR231W, strain MKK1, stronger effect = lower value 0.996 | S. cerevisiae deletion strains, locus YOR316C, strain cot1, stronger effect = lower value 1.01 | [26] 1.02 | [27] 1.01 | S. cerevisiae deletion strains, locus YPL256C, strain CLN2, stronger effect = lower value 0.99 | S. cerevisiae deletion strains, locus YPR119W, strain clb2, stronger effect = lower value 1 | S. cerevisiae deletion strains, locus YPR141C, strain kar3, stronger effect = lower value 0.999 | S. cerevisiae deletion strains, locus YPR163C, strain tif3, stronger effect = lower value 1.01 | S. cerevisiae deletion strains, locus YPR167C, strain met16, stronger effect = lower value 1 | S. cerevisiae deletion strains, strain wtn01, stronger effect = lower value 1.01 | [32] 1.01
